From PubChem
The list is not random: actives were taken first. Their share in the collection is about 3.1%.
GDH-TPI counter-1: GDH-TPI coupled enzyme inhibition counter-screen. GDH-TPI coupled enzyme counterscreen, NADH absorbance. inhibition, % at 4.8 µM. actives 1.2% (n = 360,000); in the data active means inhibition above about 30%;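 further: 0% = DMSO wells and 100% = wells lacking the enzyme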
FadD28 FP inh: blocks FadD28 binding to the bisubstrate probe; actives 0.22% (n = 360,000); inhibition, % at 12.5 µM; fluorescence polarization; in the data active means inhibition above about 8.5%, passing the limit was not always enough
3CLpro inhibitor: SARS-CoV 3CLpro protease inhibition; recombinant SARS-CoV 3CLpro, quenched FRET peptide cleavage; AID 1706; actives 0.14% (n = 290,000); inhibition, % at 6 µM; P0C6X7; in the data active means inhibition above about 12%
Mtb FBA inh: inhibits M. tuberculosis FBA enzyme | inhibition, % at 1 µM | actives 2.3% (n = 360,000) | P9WQA3 | purified M. tuberculosis FBA, fluorescence read-out;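 further: 0% = vehicle and 100% = reference inhibitor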
Target sequence (P9WQA3 whole entry, looked up): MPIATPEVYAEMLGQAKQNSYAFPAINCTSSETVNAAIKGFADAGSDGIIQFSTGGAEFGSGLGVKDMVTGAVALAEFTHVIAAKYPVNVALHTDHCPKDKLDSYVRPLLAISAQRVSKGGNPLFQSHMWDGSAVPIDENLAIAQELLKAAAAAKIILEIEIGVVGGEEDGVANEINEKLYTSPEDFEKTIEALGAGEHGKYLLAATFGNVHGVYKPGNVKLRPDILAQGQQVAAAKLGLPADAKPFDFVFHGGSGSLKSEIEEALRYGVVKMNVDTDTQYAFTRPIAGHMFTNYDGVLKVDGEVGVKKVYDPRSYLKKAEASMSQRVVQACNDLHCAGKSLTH
Mtb BioA inh: BioA (M. tuberculosis) enzyme inhibition | purified M. tuberculosis BioA enzyme, plate reader | inhibition, % at 9.99 µM | actives 0.096% (n = 360,000); in the data active means inhibition above about 40%
Mtb FBA inh conf: Mtb FBA inhibition, confirmed; inhibition, % at 1 µM; shares compounds with Mtb FBA inh; purified M. tuberculosis FBA, fluorescence read-out; actives 78% (n = 5,600);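 further: 0% = vehicle wells and 100% = reference inhibitor wells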
GDH-TPI counter-2: counter-screen for M. tuberculosis FBA inhibitors: GDH-TPI coupled enzyme inhibition; inhibition, % at 1 µM; actives 81% (n = 5,600); GDH-TPI coupled enzyme counterscreen, fluorescence; shares compounds with Mtb FBA inh; in the data active means inhibition above about 10%
* hit, by the source's call; ? = inconclusive; . = no result shown; + = active, no number. Unless noted, no stated cut-off is given here; in the data, active means inhibition above about 27%; inactive means the rest.

SMILES | GDH-TPI counter-1 | FadD28 FP inh | 3CLpro inhibitor | Mtb FBA inh | Mtb BioA inh | Mtb FBA inh conf | GDH-TPI counter-2
CC(C)c1ccc(N=Nc2c(O)[nH]c(=O)[nH]c2=O)cc1 | 7.8 | 0.6 | -1.0 | 0.4 | -2.6 | . | .
COc1ccc(S(=O)(=O)Nc2c(NC3CCCCC3)c3ccccc3oc2=O)cc1Cl | -6.6 | -10.6 | 6.2 | 29.5* | -0.7 | + | +
CNC1(c2ccccc2Cl)CCCCC1=O (configuration not stated) | -4.5 | 0.3 | . | 27.0* | -0.9 | 57.8* | 35.5*
COC(=O)/C(=C/Nc1cccc2ccccc12)[N+](=O)[O-] | -1.9 | -1.4 | 0.4 | 73.9* | . | 98.3* | 80.1*
C[C@H](O)C#Cc1cnc2c(c1)C(=O)N([C@@H](C)CO)C[C@@H](C)[C@H](CN(C)C(=O)Cc1ccccn1)O2 | . | . | . | . | -2.8 | . | .
CC1=C[C@@H]2c3cccc4[nH]cc(c34)C[C@H]2N(C)C1 | 1.0 | 1.2 | -11.7 | 82.0* | -7.5 | 51.8* | 49.2*
COc1ccc(-c2nc3ccc(Br)cn3c2Cc2cccc(F)c2)cc1OC | . | -4.7 | . | 4.2 | 2.8 | . | .
C[C@H]1CN([C@@H](C)CO)S(=O)(=O)c2ccc(C#Cc3ccccc3)cc2O[C@@H]1CN(C)S(=O)(=O)c1cn(C)cn1 | . | . | . | . | -0.7 | . | .
COc1ccc2oc(C(=O)OCC(=O)N3CCN(C(C)=O)CC3)c(C)c2c1 | -0.7 | -2.5 | . | 43.5* | -0.7 | 59.2* | 42.3*
CC(=O)Nc1ccc(S(=O)(=O)Nc2nc3ccccc3nc2N2CCc3ccccc3C2)cc1 | 22.2 | -2.0 | 8.9 | 12.1 | 1.7 | . | .
CCOP(=O)(OCC)c1nc(-c2ccc(Cl)cc2)oc1NCc1ccccc1 | 13.6 | -1.6 | 1.1 | 78.9* | . | 79.6* | 101.5*
Cc1ccccc1C(=O)Nc1ccc2c(c1)C(=O)NC2=O | 6.2 | -0.9 | -4.6 | 38.8* | 1.4 | 0.5 | 2.4
COc1cc(OC)cc(C(=O)Nn2c(C)nc3ccccc3c2=O)c1 | -7.8 | -4.1 | 1.4 | 1.4 | 0.7 | . | .
Cc1noc(C)c1S(=O)(=O)Nc1ccc2c(c1)CC(=O)N([C@@H](C)CO)C[C@@H](C)[C@H](CN(C)S(C)(=O)=O)O2 | . | . | . | . | -0.9 | . | .
CC1CCCC(C)N1C(=O)COc1ccc(C(=O)N/N=C/c2ccc(C(=O)O)cc2)cc1 (configuration not stated) | -0.6 | 3.0 | -1.2 | 60.0* | -0.8 | 119.7* | 96.8*
Fc1ccc(C2C3=C(Nc4ncnn42)c2ccccc2OC3c2ccncc2)cc1 (configuration not stated) | 0.9 | -1.8 | 6.5 | 37.3* | 5.3 | 101.8* | 64.4*
Cn1c2ccccc2c2c(C(=O)N3CCC4(CC3)OCCO4)cn(C3CCCCC3)c(=O)c21 | -0.4 | -2.6 | -1.4 | 14.8 | 0.0 | . | .
CC(=O)Nc1ccccc1NS(=O)(=O)c1cccc([N+](=O)[O-])c1 | 4.8 | 0.8 | 2.6 | 99.1* | . | + | 175.2*
CC(C)=CCn1c2ccc(NC(=O)Nc3ccc(N(C)C)cc3)cc2c(=O)n1C | 4.0 | -2.5 | . | 2.8 | 0.8 | . | .
CC(C)=C1C(=O)NN(c2ccc(F)c(Cl)c2)C1=O | 10.4 | ? | 5.1 | -0.6 | 0.4 | . | .
Cc1ccc(S(=O)(=O)NNc2c3ccccc3nc3ccc(Cl)cc23)cc1 | 10.0 | -1.4 | . | 91.1* | -1.3 | 41.7* | 28.4*
CN1C(=O)c2cc(NC(=O)Cc3ccccc3)ccc2OC[C@@H]2O[C@H](CC(=O)NC3CCC3)CC[C@H]21 | . | . | . | . | 10.3 | . | .
CCCCc1cc(=O)oc2cc(C)cc(OC(C)C(=O)NCc3ccccn3)c12 (configuration not stated) | 10.3 | -3.2 | -0.4 | 63.0* | 0.1 | 153.1* | 122.0*
CO[C@H]1CN(C)C(=O)c2ccc(NC(=O)c3ccccc3)cc2OC[C@@H](C)NC[C@@H]1C | . | . | . | . | -0.5 | . | .
C[C@@H]1CN([C@H](C)CO)C(=O)c2cc(NC(=O)Nc3ccc(C(F)(F)F)cc3)ccc2O[C@@H](C)CCCCO[C@H]1CN(C)S(=O)(=O)c1ccccc1 | . | . | . | . | -0.9 | . | .
SMILES | GDH-TPI counter-1 | FadD28 FP inh | 3CLpro inhibitor | Mtb FBA inh | Mtb BioA inh | Mtb FBA inh conf | GDH-TPI counter-2
COc1ccc(-c2nc(CS(=O)CC(=O)NCCN3CCCCC3C)c(C)o2)cc1OC (configuration not stated) | 2.2 | 0.2 | 0.0 | 6.7 | -0.5 | . | .
CN1C(=O)c2cc(NC(=O)Nc3ccccc3F)ccc2OC[C@H]2O[C@@H](CC(=O)NCc3ccc(-c4ccccc4)cc3)CC[C@H]21 | . | . | . | . | -1.8 | . | .
O=C(Nc1ccc(Cl)cc1)Nc1ccccc1C(=O)O | 1.9 | -2.1 | 2.5 | 54.4* | 2.2 | -1.2 | -2.8
Cc1cc(C)c2c(N)c(C(=O)NN3CC(=O)N(c4ccccc4F)CC3=O)sc2n1 | 2.5 | -1.4 | -3.6 | 62.1* | -0.9 | 104.4* | 86.8*
O=C(COC(=O)c1ccccc1NCCO)Nc1ccc(S(=O)(=O)NC2=NCCCCC2)cc1 | 17.8 | -0.6 | . | 83.8* | -4.1 | 84.2* | 61.1*
COCC(=O)Nc1ccc2c(c1)[C@@H]1C[C@H](CC(=O)N3CCCCC3)O[C@@H](CO)[C@@H]1O2 | . | . | . | . | -4.0 | . | .
C[C@@H]1CN([C@H](C)CO)C(=O)c2cc(C#CCc3ccccc3)cnc2O[C@@H]1CN(C)C(=O)C1CC1 | . | . | . | . | 1.4 | . | .
Cc1ccc(/C=N/NC(=O)c2ccccc2OCc2ccc(F)cc2)o1 | 24.2 | -2.3 | 0.1 | 93.8* | -1.3 | 54.1* | 47.0*
Cc1nc(NS(=O)(=O)c2ccccc2)sc1C(=O)NN | 10.7 | 2.8 | 0.9 | 2.4 | . | . | .
O=C(c1cc2c(ccc3ccccc32)oc1=O)N1CCN(CCO)CC1 | 25.7 | 0.7 | -3.3 | 52.6* | -1.5 | 62.7* | 61.9*
C[C@H](CO)N1C[C@H](C)[C@@H](CN(C)C(=O)NC2CCCC2)Oc2ncc(-c3ccccc3)cc2C1=O | . | . | . | . | 0.9 | . | .
Nc1c(C(=O)NCC2CCCO2)c2nc3ccccc3nc2n1-c1ccccc1 (configuration not stated) | 7.7 | -0.9 | 6.6 | 108.4* | -1.6 | 87.4* | 72.6*
O=C1c2cccc3cccc(c23)C(=O)N1Cc1ccccc1 | 7.3 | -0.3 | -9.2 | 0.2 | -2.0 | . | .
CC1(C)Cc2nc3sc4c(N(CCO)CCO)nnnc4c3cc2CO1 | 0.6 | 0.6 | 7.7 | 36.4* | . | + | 187.9*
O=C(Nc1cccc(Cl)c1)Nc1ccccc1C(=O)O | 20.2 | -2.1 | 4.0 | 78.8* | -1.1 | + | 194.9*
COCCCNC(=O)/C(C#N)=C/c1c(N2CCN(c3ccccc3)CC2)nc2ccccn2c1=O | 6.0 | -0.9 | -4.4 | 91.3* | 2.9 | 112.3* | 121.3*
